According to PubChem BioAssay AID588651 (The Scripps Research Institute Molecular Screening Center, 2011):
Active and inactive are the calls of the source. Rule as the data show it: active = inhibition above about 65%; inactive = the rest.

The compounds below were run on Fam108b (assay: Fam108b inhibition by ABPP, late-stage follow-up, biochemical, gel-based ABPP, recombinant soluble Fam108b, HTS hits, complex proteome (AID 588651;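 also: Fam108b spiked into mouse brain membrane proteome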)). Conditions: FP-rhodamine labeling in proteome, at 20 µM, stronger effect = higher value.

SMILES	inhibition
O=c1cc(-c2ccc(O)c(-c3c(O)cc(O)c4c(=O)cc(-c5ccc(O)cc5)oc34)c2)oc2cc(O)cc(O)c12	95% (active)
Cc1ccc(-n2c(O)c(/C=N/Nc3ccc(S(=O)(=O)N4CCOCC4)cc3[N+](=O)[O-])c3ccccc3c2=O)c(C)c1	40% (inactive)
O=C(CCCSc1ccccc1)Nc1nc(-c2ccco2)c(-c2ccco2)s1	0% (inactive)
CC1=CC(=O)c2c(O)ccc(O)c2C1=O	50% (inactive)
Oc1ccc(C=NNc2ccnc3cc(Cl)ccc23)cc1O	65% (active)
COc1ccc(C=NNC(=O)c2ccc(O)cc2)cc1CN1CCCc2ccccc21	40% (inactive)
O=C(O)C1Nc2ccc(Br)cc2C2C=CCC12 (centres undefined)	0% (inactive)
COc1cc(-c2nc(-c3ccc4c(c3)-c3ccccc3S4(=O)=O)c(-c3ccccc3)[nH]2)cc(OC)c1O	40% (inactive)
Cc1cc(C)nc(SCc2ccc(C(=O)NN=Cc3cccc(O)c3O)cc2)n1	30% (inactive)
COc1ccc2oc(=O)c(-c3csc(Nc4cccc(O)c4)n3)cc2c1	0% (inactive)
O=C(Nc1ccc(N2CCCC2)c(S(=O)(=O)Nc2cccc(C(F)(F)F)c2)c1)c1cccs1	85% (active)
O=S(=O)(c1cc(O)ccc1O)c1cccc2c(S(=O)(=O)c3cc(O)ccc3O)cccc12	10% (inactive)
O=C(Nc1cccc(-c2csc(Nc3ccc(Cl)cc3)n2)c1)c1cc([N+](=O)[O-])cc(C(F)(F)F)c1	65% (active)
Cc1c(O)ccc(C=NNc2nc(-c3cccnc3)nc3ccccc23)c1O	85% (active)
